Bioassay records (PubChem)
Compounds with a hit are over-represented: about 21% of the library has one in this group of screens.
NS1 inh – influenza NS1 inhibition; AID 2326; Potency, µM (titrated, usually from 46.1 µM), without a hit: top-dose activity, positive = more growth; 270,000 tested, 0.4% active; further: potency means the concentration at half of the fitted maximal effect; actives are rising curves; nearly all actives have a fitted effect of over 50% in size
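A cell-based growth assay was used: compounds that relieve NS1-induced slow growth of budding yeast raise OD600. Assay medium was yeast nitrogen base with ammonium sulphate and -URA supplement, pH 6.0, with 2% galactose.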
CHX counter – counter-screen for Shiga toxin inhibitors: cycloheximide protein synthesis inhibition; cell reporter, cycloheximide protein synthesis inhibition counterscreen; max response, %; 300,000 tested, 12% active; in the data active means max response mostly above about 13%, no sharp cut-off; inactive means mostly below about 14%; further: read at 38.3 µM for the half of the compounds with a filed dose; 0% is about no effect
Shiga inhibitor – blocks Shiga toxin action in Vero cells; Vero cells, Shiga toxin protein synthesis inhibition reporter; inhibition, % at 38.7 µM; 290,000 tested, 9.2% active; in the data active means inhibition mostly above about 28%, no sharp cut-off; inactive means mostly below about 43%; further: 0% is about no effect
Pf growth 96h – P. falciparum growth inhibition at 96 hours. P. falciparum luciferase reporter growth, 96 h. Potency, µM (top dose mostly 28.7 µM), inactives show top-dose activity change, negative = inhibition, most hits filed as inhibitors. 320,000 tested, 6.9% active. AID 504834; active means well fitted inhibition curve with a large enough effect; inconclusive means small, poorly fitted or top-dose-only effect, or another doubt; inactive means no such curve, though single readings can be large or run the other way; further: potency means the concentration at half of the fitted maximal effect; on the % scale 0 is the no-effect control and ±100 the full control effect
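Delayed-death screen, second-generation endpoint: infected erythrocytes, 2% hematocrit, 0.05% parasitemia final; 96 hours at 37 C, 5% CO2; luciferase detection reagent; luminescence decrease equals reduced growth.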
Pf growth 48h – P. falciparum growth inhibition at 48 hours (one generation) | P. falciparum luciferase growth in erythrocytes, 48 h | Potency, µM (highest dose often 28.7 µM), for inactives: top-dose activity change, negative = inhibition, actives largely listed as inhibitors | 310,000 tested, 5.9% active | AID 504832; active means well fitted inhibition curve with a large enough effect; inconclusive means small, poorly fitted or top-dose-only effect, or another doubt; inactive means no such curve, though single readings can be large or run the other way; further: potency means the concentration at half of the fitted maximal effect; on the % scale 0 is the no-effect control and ±100 the full control effect
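Growth was read as firefly luciferase luminescence after a 48 h, 37 C, 5% CO2 exposure of compounds to reporter-bearing P. falciparum cultures (0.1% parasitemia, 2% hematocrit final) in Albumax-supplemented RPMI 1640.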
SARS PLpro yeast – inhibitors of SARS-CoV papain-like protease in yeast; S. cerevisiae expressing SARS-CoV PLpro, growth rescue; Potency, µM (doses to about 32.9 µM), for inactives: top-dose activity, positive = growth rescue, most hits filed as activators; 330,000 tested, 0.19% active; AID 485353; further: potency means the concentration at half of the fitted maximal effect; 0% is about no effect; nearly all actives have a fitted effect of over 55% in size
Numbers without * were called inactive; ? = inconclusive; / = no result shown. Unless noted, the call rests on the fitted dose curve.

SMILES	NS1 inh	CHX counter	Shiga inhibitor	Pf growth 96h	Pf growth 48h	SARS PLpro yeast
O=C(N1CCN(CCO)CC1)N1c2ccccc2CCc2ccccc21	-1.3%	-0.6	16.5	-9.9%	-3.6%	-4.6%
O=S(=O)(c1ccccc1)N1CCN(c2cc(-c3ccccc3)nc3ncnn23)CC1	-18.7%	-3.3	10.2	?	?	1.5%
N#C/C(=C(/O)COC(=O)Cc1c[nH]c2ccccc12)c1nc2ccccc2[nH]1	3.7%	14.1*	65.5*	?	8.2%	3.6%
Cc1ccc(C)c(OCCC(=O)Nc2ccc3c(c2)OCO3)c1	/	/	/	-29.3%	-24.3%	-5.4%
CCOc1ccc(CCNC(=O)Cn2c(=O)oc3ccccc32)cc1OCC	6.2%	4.8	-5.3	/	8.28µM*	6.2%
O=c1[nH]c2ccccc2nc1CCc1ccccc1	/	24.2*	70.7*	96.4%	51.8%	-4.4%
Cc1ccc(-c2[nH]ncc2C(=O)c2ccc(Br)cc2)c(O)c1	-44.7%	11.0*	18.9	?	?	-6.2%
CCC(=O)Nc1cccc(SC)c1	-5.6%	-1.3	3.3	7.2%	9.5%	-0.4%
CC1CCN(c2nnc(-c3cccs3)c3ccccc23)CC1	-27.3%	15.9*	60.3	?	-1.4%	-1.1%
CN(CC(=O)N1CCCCC1)S(=O)(=O)c1cccc2nsnc12	-4.7%	-5.2	10.9	?	?	-0.1%
O=C(Cc1c[nH]c2ccccc12)OCC(=O)c1ccccc1	-18.8%	48.5*	5.4	/	12.6%	-8.5%
COc1ccc(CNC(=O)C2CCN(C(=O)[C@@H](CC(C)C)NC(=O)OC(C)(C)C)CC2)cc1	-5.5%	0.7	1.0	-15.6%	9.28µM*	-2.9%
CC(C)CN1C(=O)c2ccc(NC(=O)Cc3ccccc3)cc2C1=O	2.2%	6.1	3.6	41.2%	-18.7%	0.1%
COc1ccc(CNC(=O)C2CSCCS2)cc1 (stereo not drawn)	-16.1%	24.2*	30.5	21.5%	36.1%	-3.4%
CCOC(=O)N1CCN(C(=O)C(NC(=O)c2ccc(CC)cc2)C(C)C)CC1 (stereo not drawn)	1.1%	-2.1	8.5	99.5%	?	2.9%
Cc1cccc(C(=O)NCc2nnc3c4ccccc4c(-c4ccccc4)nn23)c1	24.0%	-4.9	-12.7	?	15.5%	?
Cc1cnc(NC(=O)CCc2ccccc2)s1	-4.8%	24.6*	/	6.1%	?	-2.7%
CCCCN(C)CCNC(=O)c1cn(C)c(=O)c2c1c1ccccc1n2C	1.9%	-2.1	5.7	32.0%	-24.1%	3.4%
Cc1ccc(C(=O)N(CCC2=CCCCC2)c2c(N)n(Cc3ccccc3)c(=O)[nH]c2=O)o1	/	/	/	8.6%	?	6.8%
O=C(NCc1ccccc1)c1nc(S(=O)(=O)Cc2ccccc2)ncc1Cl	-11.3%	27.5*	48.3	?	15.2%	-12.8%
COC(=O)c1ccc(NC(=O)CSc2nnc(C(C)NC(=O)c3ccccc3Cl)n2C)cc1 (stereo not drawn)	-3.7%	14.0	-13.0	-8.3%	?	-2.5%
CCOCc1nnc(NC(=O)C2c3ccccc3Oc3ccccc32)s1	8.9%	-1.8	-6.4	43.9%	2.1%	0.3%
O=C(COC(=O)C(Cc1ccccc1)NC(=O)c1ccc(Cl)cc1)c1ccc(Cl)cc1 (stereo not drawn)	-31.0%	9.4	-7.2	0.0%	-0.7%	5.7%
Cc1ccc(NC(=O)CCCn2c(=O)oc3ccccc32)c(O)c1	-12.3%	12.1*	16.4	20.5%	?	2.6%
O=C(Nc1ccncc1)C1CCCN(S(=O)(=O)c2cccc3cccnc23)C1 (stereo not drawn)	-1.5%	-2.9	-10.1	5.86µM*	-10.5%	-4.5%
SMILES	NS1 inh	CHX counter	Shiga inhibitor	Pf growth 96h	Pf growth 48h	SARS PLpro yeast
NNc1nc2c(-c3cccc(C(F)(F)F)c3)nnn2c2ccccc12	1.1%	15.2*	52.9*	25.9%	6.57µM*	-3.8%
Cc1nc2ncnn2c(N2CCC(C(=O)NC3CCCC3)CC2)c1Cc1ccccc1	-0.5%	-3.2	7.5	44.7%	14.7µM*	3.0%
COc1cccc(C(=O)OCC(=O)N2CCc3ccccc32)c1OC	/	/	/	50.0%	24.9%	4.4%
CCOC(=O)c1c(-c2ccccc2)n(C)c2ccc(O)cc12	-1.0%	-3.4	-7.7	?	/	-0.8%
O=C(C1CCC1)N(CCc1ccccc1)Cc1nc2ccccc2c(=O)[nH]1	-11.7%	6.8	-5.4	5.4%	?	-9.3%
COc1cc(C#Cc2c(-c3cncn3C)n(C)c3ccc(-c4ccc(OC)c(OC)c4)cc23)cc(OC)c1	/	/	/	5.22µM*	1.31µM*	2.5%
Cc1ccc(N=C(N)N=C(N)N)cc1	-0.6%	-0.6	-4.4	?	9.28µM*	1.9%
CCCCc1nc2ccccc2[nH]1	-6.0%	9.0	-15.1	14.4%	18.9%	-1.9%
CCOC(=S)SCC(=O)Nc1ncc(C)s1	-4.2%	39.4*	68.2*	258.8%	74.1%	2.3%
CC1CCN(C(=O)CCS(=O)(=O)c2cc3c(cc2Cl)NC(=O)CO3)CC1	4.3%	-2.4	-3.1	4.7%	-5.7%	-4.2%
c1csc(Cc2nc3ccccc3[nH]2)c1	-10.1%	23.7*	34.9	1.6%	15.9%	-2.2%
COc1ccc(C#Cc2c(-c3ccccc3)n(C)c3ccccc23)cc1	/	/	/	/	/	-2.4%
CCN(CC)S(=O)(=O)c1cc(NC(=O)CSCc2c(C)noc2C)ccc1C	/	/	/	/	/	0.5%
CC1CCN(C(=O)CCNS(=O)(=O)c2ccc3c(c2)c(=O)n(C)c(=O)n3C)CC1	15.1%	-4.3	0.5	46.3%	-2.6%	4.6%
Cc1cccc(NC(=O)CN2C(=O)N/C(=C\c3ccc(-c4cccc(C(=O)O)c4)o3)C2=O)c1	-5.5%	54.4*	174.4*	-11.0%	29.6%	1.4%
COc1ccc(-c2oc3ccc(-c4cc(OC)c(OC)c(OC)c4)cc3c2C#Cc2ccsc2)cc1	6.8%	-2.2	-6.0	7.38µM*	-40.7%	-4.9%
CCOCCOc1cccc(C(=O)NC(C)c2ccc3ccccc3c2)c1 (stereo not drawn)	5.6%	-2.3	-5.3	?	-12.0%	2.6%
CN(CC(=O)Nc1ccc(Cl)cc1)C(=O)C1CCCC1	/	/	/	66.3%	-16.6%	0.1%
COc1cc2cnc(-c3ccccc3)cc2cc1OC	/	/	/	/	/	-3.3%
OCCN1CCN(CCCN2c3ccccc3Sc3ccc(C(F)(F)F)cc32)CC1	6.5%	-7.2	-24.7	1.85µM*	5.22µM*	-0.2%
